40 molecules from PubChem BioAssay (EPA / NIEHS) can be followed below.

The source made the active and inactive calls. The calls were made as follows: active = hit-call score of the fitted dose curve at least 0.9, where 1 is the maximum; inactive = score below 0.9.

This assay in a line: ATG_RORE_CIS: Attagene CIS-FACTORIAL HepG2 Assay for human RAR-related Orphan Receptor Element (RORE) (AID 2282959). Conditions: HepG2 Attagene cis-factorial RORE reporter, mRNA; actives raise or lower the signal. On the procedure:
ATG_CIS is a cell-based, multiplexed-readout assay that uses HepG2, a human liver cell line, with measurements taken at 24 hours after chemical dosing in a 24-well plate.ATG_RORE_CIS is one of 52 assay component(s) measured or calculated from the ATG_CIS assay. It is designed to make measurements of mRNA induction, a form of inducible reporter, as detected with fluorescence intensity signals by Reverse transcription polymerase chain reaction (RT-PCR) and Capillary electrophoresis technology.Data from the assay component ATG_RORE_CIS was analyzed into 1 assay endpoint. This assay endpoint, ATG_RORE_CIS, was analyzed with bidirectional fitting relative to DMSO as the negative control and baseline of activity. Using a type of inducible reporter, measures of mRNA for gain or loss-of-signal activity can be used to understand the reporter gene at the transcription factor-level as they relate to the gene RORA and RORB and RORC. Furthermore, this assay endpoint can be referred to as a primary readout, because this assay has produced multiple assay endpoints where this one serves a reporter gene function. To generalize the intended target to other relatable targets, this assay endpoint is annotated to the nuclear receptor intended target family, where the subfamily is orphan.
Human liver HepG2 cells are transiently transfected with multiple reporter transcription units (MRTUs) in 6-well plates using FuGene 6 reagent (Roche; 3 ml FuGene/1 mg DNA). The MRTU constructs are regulated by a cis-regulating element (promoter). […] A major difference between the CIS and TRANS system is that in CIS activities of endogenous TFs are measured, whereas the TRANS assay evaluates changes in activities of exogenous, chimeric NR-Gal4 proteins. […] At the end of 24 hour incubation, total RNA was isolated using TriZol reagent (Invitrogen). The isolated RNA is then reverse-transcribed using oligo(dT) primer and Mo-MLV reverse transcriptase (Invitrogen) with DNAse I (Ambion) treatment for 30 min. The one-tenth of the produced cDNA was amplified by PCR using Taq DNA polymerase (Invitrogen) and two reporter sequence-specific primers. The PCR products were fluorescently labeled by primer extension with 6-arboxyfluorescein (6-FAM) 5'-labeled reporter sequence-specific primer (2 min at 95 C, 20 s at 68 C and 10 min at 72 C) and these products were digested with 5U of HpaI (New England Biolabs) for 2h at 37 C. The fragments were purified using Qiaquick PCR columns (Qiagen), analyzed on an ABI 3130xL genetic analyzer (Applied Biosystems) with peak positions identified by using a set of X-rhodamine (ROX)-labeled MapMarker1000 molecular weight standards (BioVentures). The raw capillary electrophoresis data was processed using Attagraph software (Attagene).
For the molecule `COC(=O)OC`, the molecule was classed as inactive. Consider `CC(CCO)CCCC(C)(C)O` (stereo not given), for which the result was inactive. Still for that read-out and setting: then `O=Nc1ccc(Nc2ccccc2)cc1`, with “inactive”. Take `CCCCCCCCCCCCN(CCCCCCCCCCCC)CCCCCCCCCCCC`: the call was inactive.

Regarding `CC(=O)[O][Al][O]C(C)=O`, the outcome was inactive. Consider `CSc1nc(NC2CC2)nc(NC(C)(C)C)n1`, for which the outcome was inactive.

For the molecule `CCCCOCCOCCSC#N`, the outcome was inactive. On the same count and under the same terms, then `Nc1cc([N+](=O)[O-])ccc1O`, with “inactive”. On the same count and under the same terms, as for `CCCC[n+]1ccccc1`, the entry is “inactive”; as for `O=[N+]([O-])c1ccc(C=Cc2ccc([N+](=O)[O-])cc2S(=O)(=O)O)c(S(=O)(=O)O)c1`, “inactive”. For the molecule `CCN(CC)c1ccc2c(-c3ccccc3C(=O)O)c3ccc(=[N+](CC)CC)cc-3oc2c1`, the outcome was inactive. Same read-out and setting: as for `CCCCCC(=O)OCCc1ccccc1`, the entry is “inactive”; as for `CC(=O)OCCOC(C)=O`, “inactive”; as for `O=[N+]([O-])c1cc(C(F)(F)F)ccc1Cl`, “inactive”. Consider `C=CC[N+](C)(C)CC=C`, for which the outcome was inactive. On the same count and under the same terms, then `OCCOc1cccc(OCCO)c1`, with “inactive”; and `CC(C)=CCC[C@](C)(O)[C@@H]1CC=C(C)CC1`, with “inactive”. `Nc1ccc(F)c([N+](=O)[O-])c1`: the call was inactive. For `CC(C)=CCC/C(C)=C/COC=O`, the molecule was classed as inactive. Same read-out and setting: as for `N#Cc1ccccc1`, the entry is “inactive”; as for `CCCCCCCCC`, “inactive”. Take `CC(=O)OCC=Cc1ccccc1`: the call was inactive. Turning to `O=C(O)COCCN1CCN(C(c2ccccc2)c2ccc(Cl)cc2)CC1` (stereo not given), the call was inactive. For the molecule `CN(C)c1ccc(O)c2c1C[C@H]1C[C@H]3[C@H](N(C)C)C(=O)C(C(N)=O)=C(O)[C@@]3(O)C(=O)C1=C2O`, the molecule was called inactive.

For the molecule `C=C(C)C(=O)Nc1ccc(Cl)c(Cl)c1`, the AC50 was 27.2 µM (active). Consider `C=C(C)C1CCC(C)CC1O` (stereo not given), for which the call was inactive.

With `CC(C)(C)c1n[nH]c(=S)n(N)c1=O`, the result was inactive. In the case of `CCCOCC(C)O` (stereo not given), the result was inactive. Regarding `CCCCCC(CO)CCC` (stereo not given), the molecule was classed as inactive. On the same count and under the same terms, as for `CC1COc2ccccc2N1C(=O)C(Cl)Cl` (stereo not given), the entry is “inactive”; as for `CCCCCC=CCC(=O)OC`, “inactive”. Turning to `COC(=O)Cc1cccc2ccccc12`, the call was inactive. With `OC[C@H]1O[C@H](O[C@]2(CCl)O[C@H](CCl)[C@@H](O)[C@@H]2O)[C@H](O)[C@@H](O)[C@H]1Cl`, the molecule was classed as inactive. In the case of `Cc1ccccc1C=O`, the molecule was called inactive.

Turning to `Cc1ccc(Nc2ccc(O)c3c2C(=O)c2ccccc2C3=O)cc1`, the molecule was classed as inactive. Same read-out and setting: as for `CCOC(=S)SSC(=S)OCC`, the entry is “inactive”; as for `CCN(CC)c1ccc(C(=C2C=CC(=[N+](CC)CC)C=C2)c2ccc(S(=O)(=O)O)cc2S(=O)(=O)[O-])cc1`, “inactive”.

As to `Cc1ccc2n[nH]nc2c1`, the molecule was classed as inactive.

In the case of `CC(C)(CO)[N+](=O)[O-]`, the call was inactive. Turning to `O=C(O)CCCCC1CCSS1` (stereo not given), the result was inactive.
